According to PubChem BioAssay:
The source made the active and inactive calls.

Key:
[1] = system: Plasmodium falciparum Sir2 (PF13_0152, Sir2A); test: Plasmodium falciparum Sir2A binding compounds – biochemical, small-molecule microarray, 635 nm fluorescence, primary screen (AID 1098); conditions: fluorescence 635 nm, higher = more signal;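 further: score merges spot fluorescence intensity with its signal-to-noise ratio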
[2] = probe aDKK1 binding to arrayed compounds – biochemical, biotinylated probe, 635/667 nm fluorescence, primary screen (AID 1099); conditions: small-molecule microarray, higher = more signal;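 further: score merges 667nm spot fluorescence with signal to noise across triplicate slides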
[3] = probe aCHRDL2 binding to arrayed compounds – biochemical, biotinylated probe, 635/667 nm fluorescence, primary screen (AID 1100); conditions: small-molecule microarray, higher = more signal
[4] = change in splice reporter luminescence, either direction, cell-based, HEK293, spliceosome inhibition project, primary screen (AID 1101); conditions: HEK293 splicing luciferase reporter, 24 h, higher = more signal, called active from +8 up or from −8 down;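 further: HEK293 cells carrying a splicing-competent luciferase reporter gene; test concentration not given here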
[5] = target: Fibroblast growth factor 10 (Homo sapiens) (UniProt O15520); test: compounds binding fibroblast growth factor 10 – biochemical, small-molecule microarray, 635 nm fluorescence, primary screen (AID 1102); conditions: FGF10 binding, fluorescence 635 nm, higher = more signal
[6] = system: glycogen synthase kinase-3 (GSK3A per assay name; protocol says GSK3B); test: compounds binding glycogen synthase kinase-3 – biochemical, small-molecule microarray, 635 nm fluorescence, GSK3A, primary screen (AID 1103); conditions: fluorescence 635 nm, higher = more signal; further: the record names both GSK3A and GSK3B
[7] = target: Epidermal growth factor receptor (Homo sapiens) (UniProt P00533); test: compounds binding epidermal growth factor receptor – biochemical, small-molecule microarray, 635 nm fluorescence, primary screen (AID 1104); conditions: EGFR binding, higher = more signal;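 further: score merges 667 nm emission intensity with spot signal to noise over triplicate slides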
[8] = target: Follistatin-related protein 3 (Homo sapiens) (UniProt O95633); test: compounds binding follistatin-related protein 3 – biochemical, small-molecule microarray, 635 nm fluorescence, primary screen (AID 1105); conditions: FSTL3 binding, higher = more signal;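 further: score merges emission near 667 nm and signal to noise per printed spot across three slides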
[9] = target: Dickkopf-related protein 1 (Homo sapiens) (UniProt O94907); test: small molecules binding DKK1 protein – biochemical, small-molecule microarray, 635 nm fluorescence scan, primary screen (AID 1106); conditions: higher = more signal;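 further: score merges emission near 667 nm with signal to noise over three replicate slides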
[10] = system: Inhibin beta A chain (activin A); test: small molecules binding activin A – biochemical, small-molecule microarray, 635 nm fluorescence scan, primary screen (AID 1107); conditions: INHBA, higher = more signal;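 further: mouse activin A protein probed at 4.33 µg/mL on printed slides; score merges bound-protein fluorescence near 667 nm with spot signal-to-noise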
[11] = system: Human papillomavirus type 1a protein E7 (residues 44-93); test: small molecules binding HPV E7 44-93 – biochemical, small-molecule microarray, residues 44-93, 635 nm fluorescence, primary screen (AID 1108); conditions: fluorescence 635 nm, higher = more signal;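 further: E7 fragment applied at 1 µg/mL in TBST for 1 h at 4 C; score combines spot fluorescence with its signal to noise ratio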
[12] = hepatitis C replication reporter changes, two-sided – Huh7 cells, luciferase reporter, HCV replication inhibitor project, primary screen (AID 1109); conditions: Huh7 HCV replicon luciferase reporter, 48 h; higher = more signal;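 further: huh7 hepatoma cells harbouring a luciferase neomycin HCV replicon reporter; luciferase luminescence as measure of HCV replicon replication; test concentration not given here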
[13] = target: Left-right determination factor 2 (Homo sapiens) (UniProt O00292); test: small molecules binding LEFTY2 protein – biochemical, small-molecule microarray, 635 nm fluorescence scan, primary screen (AID 1110); conditions: higher = more signal
[14] = target: Calmodulin-1 (Homo sapiens) (UniProt P0DP23); test: small molecules binding calmodulin-1 with EGTA – biochemical, small-molecule microarray, Cy5-labelled CALM1, profiling panel (AID 1111); conditions: Cy5-CALM1 binding fluorescence, higher = more signal;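 further: labelled calmodulin applied in Tris saline Tween buffer holding calcium plus EGTA and DTT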
[15] = target: Calmodulin-1 (Homo sapiens) (UniProt P0DP23); test: small molecules binding Ca-loaded calmodulin-1 – biochemical, small-molecule microarray, Cy5-labelled CALM1, plus calcium, artefact control for SMM control-protein annotation, profiling panel (AID 1112); conditions: Cy5-CALM1 binding fluorescence, higher = more signal;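 further: score merges spot fluorescence with signal to noise from triplicate slides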
[16] = probe aWnt5a binding to arrayed compounds – biochemical, biotinylated probe, 635/667 nm fluorescence, primary screen (AID 1113); conditions: small-molecule microarray, higher = more signal;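 further: score merges 667 nm fluorescence intensity with signal-to-noise per printed feature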
[17] = probe aShh binding to arrayed compounds – biochemical, biotinylated probe, 635/667 nm fluorescence, primary screen (AID 1114); conditions: small-molecule microarray, higher = more signal;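 further: probe is biotin-labelled aShh protein from a stem cell growth factor screen; measures binding of labelled protein to compounds printed on the slide; score merges feature fluorescence at 667 nm with signal-to-noise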
[18] = probe aNog binding to arrayed compounds – biochemical, biotinylated probe, 635/667 nm fluorescence, primary screen (AID 1115); conditions: small-molecule microarray, higher = more signal;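 further: probe is biotinylated aNog protein used at 0.15 µg/mL for 1 h at 4 C; z-score combines 667 nm fluorescence of each spot with its signal to noise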
[19] = target: Torsin-1A-interacting protein 1 (Homo sapiens) (UniProt Q5JTV8); test: compound microarray binding of lysate hLAP1 – cell lysate, small-molecule microarray, COS7 lysate, 635/667 nm fluorescence, primary screen (AID 1116); conditions: 635 nm fluorescence, higher = more signal
[20] = target: Alpha-bungarotoxin (Bungarus multicinctus) (UniProt P60615); test: compounds binding labelled alpha-BTX control protein – biochemical, small-molecule microarray, Alexa647 label, 635/667 nm fluorescence, artefact control for SMM control protein annotation, profiling panel (AID 1117); conditions: alpha-BTX-A647 binding fluorescence, higher = more signal
Sequence of Alpha-bungarotoxin (Bungarus multicinctus) (P60615 whole entry, looked up): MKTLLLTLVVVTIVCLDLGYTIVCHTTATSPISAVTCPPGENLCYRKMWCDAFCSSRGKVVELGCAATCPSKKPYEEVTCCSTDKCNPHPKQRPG

Sequence of Left-right determination factor 2 (Homo sapiens) (O00292 whole entry, looked up): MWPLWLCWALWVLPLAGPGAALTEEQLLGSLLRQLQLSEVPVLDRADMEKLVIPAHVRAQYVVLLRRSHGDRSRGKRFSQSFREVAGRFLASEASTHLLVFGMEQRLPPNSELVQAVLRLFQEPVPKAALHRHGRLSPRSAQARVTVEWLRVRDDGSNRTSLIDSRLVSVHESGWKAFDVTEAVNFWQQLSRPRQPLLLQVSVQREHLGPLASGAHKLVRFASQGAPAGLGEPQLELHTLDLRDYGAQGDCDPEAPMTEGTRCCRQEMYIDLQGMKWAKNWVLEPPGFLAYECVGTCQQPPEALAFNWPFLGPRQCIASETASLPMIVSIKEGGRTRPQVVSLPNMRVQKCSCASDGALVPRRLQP
Sequence of Torsin-1A-interacting protein 1 (Homo sapiens) (Q5JTV8 whole entry, looked up): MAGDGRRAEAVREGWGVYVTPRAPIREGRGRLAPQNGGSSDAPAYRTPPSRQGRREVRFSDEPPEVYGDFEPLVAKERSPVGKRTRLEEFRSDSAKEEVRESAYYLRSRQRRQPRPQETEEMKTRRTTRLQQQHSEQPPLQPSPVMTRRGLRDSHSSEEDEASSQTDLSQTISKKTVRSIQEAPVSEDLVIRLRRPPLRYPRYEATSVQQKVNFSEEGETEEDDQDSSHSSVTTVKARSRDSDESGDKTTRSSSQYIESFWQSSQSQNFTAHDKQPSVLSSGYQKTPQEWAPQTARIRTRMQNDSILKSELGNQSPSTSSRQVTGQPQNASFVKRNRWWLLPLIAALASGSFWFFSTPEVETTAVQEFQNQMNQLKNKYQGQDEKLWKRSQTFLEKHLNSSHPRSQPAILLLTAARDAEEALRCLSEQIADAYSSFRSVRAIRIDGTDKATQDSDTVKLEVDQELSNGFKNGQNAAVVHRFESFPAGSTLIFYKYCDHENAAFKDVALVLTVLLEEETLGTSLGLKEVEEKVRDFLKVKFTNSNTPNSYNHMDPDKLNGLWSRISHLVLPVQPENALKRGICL
Sequence of Fibroblast growth factor 10 (Homo sapiens) (O15520 whole entry, looked up): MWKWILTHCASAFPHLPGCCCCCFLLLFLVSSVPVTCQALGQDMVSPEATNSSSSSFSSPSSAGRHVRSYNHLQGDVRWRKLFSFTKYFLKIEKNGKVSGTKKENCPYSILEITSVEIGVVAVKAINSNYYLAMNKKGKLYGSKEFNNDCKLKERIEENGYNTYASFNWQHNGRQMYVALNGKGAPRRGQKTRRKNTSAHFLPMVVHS
Sequence of Epidermal growth factor receptor (Homo sapiens) (P00533 whole entry, looked up): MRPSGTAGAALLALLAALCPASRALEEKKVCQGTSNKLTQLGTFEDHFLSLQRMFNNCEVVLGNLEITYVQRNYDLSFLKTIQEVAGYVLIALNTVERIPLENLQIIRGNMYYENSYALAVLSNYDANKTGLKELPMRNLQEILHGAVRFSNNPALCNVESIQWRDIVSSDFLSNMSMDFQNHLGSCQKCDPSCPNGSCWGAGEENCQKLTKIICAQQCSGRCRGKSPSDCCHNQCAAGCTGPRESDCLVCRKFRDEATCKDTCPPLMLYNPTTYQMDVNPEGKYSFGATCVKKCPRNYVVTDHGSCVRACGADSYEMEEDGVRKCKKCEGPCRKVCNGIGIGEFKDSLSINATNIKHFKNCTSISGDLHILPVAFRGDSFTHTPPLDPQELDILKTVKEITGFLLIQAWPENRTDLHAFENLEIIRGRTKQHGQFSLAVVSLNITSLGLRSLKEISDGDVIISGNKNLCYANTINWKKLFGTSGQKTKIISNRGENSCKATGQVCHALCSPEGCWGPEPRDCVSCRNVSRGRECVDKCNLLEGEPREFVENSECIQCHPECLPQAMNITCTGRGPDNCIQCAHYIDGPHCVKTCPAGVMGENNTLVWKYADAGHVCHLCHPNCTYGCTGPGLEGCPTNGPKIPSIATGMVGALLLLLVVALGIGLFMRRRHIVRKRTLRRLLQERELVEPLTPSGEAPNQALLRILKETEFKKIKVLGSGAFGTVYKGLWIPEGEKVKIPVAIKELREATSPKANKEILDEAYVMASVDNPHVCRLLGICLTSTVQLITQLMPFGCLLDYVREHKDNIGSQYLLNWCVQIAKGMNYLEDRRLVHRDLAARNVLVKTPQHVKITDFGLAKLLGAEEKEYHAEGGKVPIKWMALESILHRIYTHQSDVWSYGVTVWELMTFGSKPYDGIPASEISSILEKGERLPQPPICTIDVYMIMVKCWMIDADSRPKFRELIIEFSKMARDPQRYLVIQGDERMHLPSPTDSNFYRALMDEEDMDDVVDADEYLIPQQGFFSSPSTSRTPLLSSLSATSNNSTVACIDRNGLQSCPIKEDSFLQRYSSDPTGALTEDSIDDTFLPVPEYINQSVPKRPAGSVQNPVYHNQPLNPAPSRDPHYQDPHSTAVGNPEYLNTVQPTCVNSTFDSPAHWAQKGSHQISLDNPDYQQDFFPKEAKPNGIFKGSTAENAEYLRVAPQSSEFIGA
Sequence of Follistatin-related protein 3 (Homo sapiens) (O95633 whole entry, looked up): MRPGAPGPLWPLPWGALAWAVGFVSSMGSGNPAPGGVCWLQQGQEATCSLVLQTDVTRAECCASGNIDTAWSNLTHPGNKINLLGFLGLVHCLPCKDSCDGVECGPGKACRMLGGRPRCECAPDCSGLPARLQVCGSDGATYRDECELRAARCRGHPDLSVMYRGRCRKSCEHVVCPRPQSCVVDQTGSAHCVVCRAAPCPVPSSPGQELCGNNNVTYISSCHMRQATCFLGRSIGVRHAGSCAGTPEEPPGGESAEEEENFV
Sequence of Dickkopf-related protein 1 (Homo sapiens) (O94907 whole entry, looked up): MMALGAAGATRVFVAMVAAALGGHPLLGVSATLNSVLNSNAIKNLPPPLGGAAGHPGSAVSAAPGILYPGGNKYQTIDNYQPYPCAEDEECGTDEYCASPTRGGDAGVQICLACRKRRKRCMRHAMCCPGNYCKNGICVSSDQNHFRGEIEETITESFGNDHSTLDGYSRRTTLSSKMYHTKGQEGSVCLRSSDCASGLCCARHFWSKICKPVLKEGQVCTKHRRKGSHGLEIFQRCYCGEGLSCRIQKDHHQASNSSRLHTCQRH

Row | SMILES | composite z-score [1] | composite z-score [2] | composite z-score [3] | z-score [4] | composite z-score [5] | composite z-score [6] | composite z-score [7] | composite z-score [8] | composite z-score [9] | composite z-score [10] | composite z-score [11] | z-score [12] | composite z-score [13] | composite z-score [14] | composite z-score [15] | composite z-score [16] | composite z-score [17] | composite z-score [18] | composite z-score [19] | composite z-score [20]
1 | CN1C(=O)C2C=CC(C(O)c3ccccc3)N(N(c3ccccc3)c3ccccc3)C2C1=O (stereo not given) | 1.59 | 0.629 | 0.632 | 0.597 (inactive) | -0.113 | -0.372 | 0.142 | 0.455 | 0.254 | 1.07 | -0.364 | -0.442 | 0.618 | -0.315 | -0.717 | 0.0181 | -0.0904 | 0.235 | 0.911 | 0.514
2 | O[C@@H](Cc1ccccc1)[C@H]1C2C=CCCC=C2CN1Cc1cccc(Cl)c1 (stereo not given in full) | 0.77 | -0.0422 | -0.284 | -0.381 (inactive) | 0.9 | 1.08 | 0.231 | 1.24 | 0.496 | 0.296 | 1.1 | -1.42 | 0.702 | 0.0101 | -0.2 | -0.0721 | -0.138 | 0.277 | 0.761 | 1.36
3 | COc1cc(COC(C)=O)ccc1OC(C)=O | 0.0968 | 1.85 | 0.285 | -0.309 (inactive) | 0.301 | 0.578 | 1.04 | 0.505 | 1.17 | 0.47 | 0.793 | -0.785 | 0.44 | 0.434 | -0.156 | 0.731 | -0.093 | -0.0878 | 0.299 | -0.0551
4 | CC(C)=CCN[C@H](CO)c1ccccc1 | 0.38 | -0.274 | -0.235 | -0.795 (inactive) | 0.795 | -0.366 | 0.149 | 0.576 | 0.749 | 1.01 | 0.318 | -1.76 | 0.422 | -0.644 | -0.881 | -0.13 | 0.0048 | -0.278 | 0.157 | 0.189
5 | O=C1O[C@H](c2ccccc2)[C@H](c2ccccc2)N2[C@H]1[C@@H](C(=O)N1CCCCCCC1)[C@]1(C(=O)Nc3ccc(C#CCCO)cc31)[C@H]2c1ccccc1OCCO | 2.26 | 3.11 | 1.53 | -0.207 (inactive) | 1.76 | 1.5 | 2 | 1.79 | 2.76 | 1.84 | 1.62 | -1.53 | 1.91 | 3.03 | 1.73 | 1.69 | 3.01 | 2.38 | 5.84 | 4.84
6 | COC(=O)[C@@]1(Cc2ccc(OC)cc2)[C@@H]2C(=CC(=O)[C@H]2CC(=O)C(=O)N2CCCC2)CN1C(=O)c1ccccc1 | 0.108 | 1.01 | 0.918 | -2.47 (inactive) | -0.148 | -0.573 | 0.351 | 0.0649 | -0.69 | 0.765 | -0.514 | -1.88 | -0.505 | 0.946 | 0.713 | 0.368 | 1.06 | 1.04 | 0.674 | 0.15
7 | C=CCNC(=O)[C@@H]1[C@H]2C(=O)O[C@H](c3ccccc3)[C@H](c3ccccc3)N2[C@H](c2ccccc2OCCO)[C@@]12C(=O)N(C(=O)OCCOC)c1ccccc12 | 1.54 | -0.0073 | -0.0387 | -0.108 (inactive) | 1.27 | 1.33 | 0.828 | 1.44 | 0.825 | 0.843 | 1.43 | -2.64 | 0.877 | 0.926 | -0.464 | 0.132 | 0.126 | -0.331 | 0.784 | 1.25
8 | CN(C)C(=O)[C@]1(Cc2ccccc2N=[N+]=[N-])N=C(c2ccc(OCCCO)cc2)O[C@@H]1c1ccccc1N=[N+]=[N-] | 1.11 | 1.72 | 1.01 | -0.727 (inactive) | 0.885 | -0.0929 | 0.405 | 1.3 | 0.172 | 1.14 | 1.38 | -2.69 | 0.116 | 1.7 | 0.497 | -0.0179 | 0.0796 | 1.39 | 2.54 | 1.22
9 | CCOC(=O)C[C@H]1[C@H](OC(=O)c2ccc(C(=O)c3ccccc3)cc2)[C@@H](NC(=O)c2ccc3ccccc3n2)c2cc(OCCCO)ccc2N1C(=O)c1ccccc1 | 0.772 | 0.177 | 0.628 | 0.305 (inactive) | 0.719 | 1.28 | -0.278 | 0.806 | 0.271 | -0.177 | 0.997 | -1.63 | -0.538 | 1.47 | 0.202 | 0.0079 | 0.308 | 0.217 | 0.164 | 1.05
10 | CC(C)C(CO)N1C(=O)[C@@H]2C3C(=O)OCCC/C=C\[C@H]3OC23C=CCN(CCN2CCOCC2)C(=O)[C@@H]13 (stereo not given in full) | -0.768 | -0.355 | -0.45 | 0.963 (inactive) | 0.0971 | 0.0585 | -0.203 | 0.0915 | 0.284 | 0.88 | -0.729 | 0.0618 | 0.0228 | -0.799 | -0.386 | -0.0529 | -0.209 | -0.238 | 1.38 | -1.6
11 | CC(C)C(=C=CC[C@@H](O)c1ccc(OCCO)cc1)C[C@@H](O)c1ccccn1 | 0.595 | -0.0166 | -0.495 | 0.106 (inactive) | 1.6 | 0.854 | 0.124 | 1.06 | 1.76 | 0.59 | 0.323 | -0.218 | 1.21 | -0.315 | -0.113 | -0.0721 | -0.0709 | -0.0926 | 1.08 | -0.0878
12 | CC1CC/C=C\[C@H]2OC34C=CCN(C(C)(C)C)C(=O)[C@H]3N(CCO)C(=O)[C@@H]4C2C(=O)O1 (stereo not given in full) | -0.103 | -0.404 | 0.51 | 0.851 (inactive) | -0.98 | -0.496 | -1.33 | -0.755 | -0.739 | -0.0663 | -0.432 | -0.106 | -1.66 | -1.34 | -0.746 | -0.224 | -0.372 | 0.489 | -1.25 | -0.153
